{"source": "the antibiotic and cytotoxicity screens of Wong et al. (2023)", "note": "The campaign covered roughly 39,000 compounds. About 1,500 (3.8%) were called active. This excerpt belongs to a sample that is enriched for actives.", "data": [{"tested_on": "HSkMC (human skeletal muscle cells)", "assay": "cytotoxicity call (relative viability < 0.9)", "conditions": "10 µM", "values": [{"smiles": "Nc1ccc2c(c1)Cc1ccccc1-2", "cytotoxicity call": "inactive"}, {"smiles": "CC(=O)CC1CCCCN1.Cl", "note": "(stereo unspecified)", "cytotoxicity call": "inactive"}, {"smiles": "N.N.[Cl][Pt][Cl]", "cytotoxicity call": "inactive"}, {"smiles": "COc1ccn(C)c(=O)c1C#N", "cytotoxicity call": "inactive"}, {"smiles": "O=C1C=C2C(=CCOC2O)O1", "note": "(stereo unspecified)", "cytotoxicity call": "active"}, {"smiles": "O=C1C[C@H](c2ccccc2)[C@@H]2CNCCN12", "cytotoxicity call": "inactive"}, {"smiles": "C[C@H](CO)N1C[C@H](C)[C@@H](CN(C)C(=O)Oc2ccc3ccccc3c2)OCc2cnnn2CCCC1=O", "cytotoxicity call": "inactive"}, {"smiles": "Cc1cc([C@@H](C#N)c2ccc(Cl)cc2)c(Cl)cc1NC(=O)c1cc(I)cc(I)c1O", "cytotoxicity call": "active"}, {"smiles": "O=C(O)[C@H]1[C@H](C(=O)O)[C@H]2CC[C@@H]1O2", "cytotoxicity call": "inactive"}, {"smiles": "CCNC(=O)[C@H]1O[C@H](n2cnc3c(N)ncnc32)[C@@H](O)[C@@H]1O", "cytotoxicity call": "inactive"}, {"smiles": "C[C@H]1[C@H](O)[C@@H](C)/C=C\\C=C/CC\\C=C/C=C\\C=C/C=C\\[C@@H](O[C@@H]2O[C@H](C)[C@@H](O)[C@H](N)[C@@H]2O)C[C@H]2O[C@@](O)(C[C@@H](O)[C@@H]2C(=O)O)C[C@@H](O)[C@@H](O)CC[C@@H](O)C[C@@H](O)C[C@@H](O)CC(=O)O[C@H]1C", "cytotoxicity call": "inactive"}, {"smiles": "CC[C@@H](N)[C@@H](O)c1ccc(O)c(O)c1", "cytotoxicity call": "active"}, {"smiles": "COc1ccc2c(c1)C[C@H](N)C2", "cytotoxicity call": "inactive"}, {"smiles": "Cc1nnc(N2CCC[C@]3(CNCCO3)C2)o1", "cytotoxicity call": "inactive"}, {"smiles": "COCC(=O)N1C[C@@H]2c3ccccc3CN[C@@H]2C1", "cytotoxicity call": "inactive"}, {"smiles": "O=c1cccc2n1C[C@@H]1C[C@H]2CN(CCO)C1", "cytotoxicity call": "inactive"}, {"smiles": "COC(=O)NC(=S)Nc1ccccc1NC(=S)NC(=O)OC", "cytotoxicity call": "active"}, {"smiles": "Cl.c1cncc(C2CCCCN2)c1", "note": "(stereo unspecified)", "cytotoxicity call": "inactive"}, {"smiles": "C[N+]12CCC(CC1)C(OC(=O)C(O)(c1ccccc1)c1ccccc1)C2.[Br-]", "note": "(stereo unspecified)", "cytotoxicity call": "inactive"}, {"smiles": "NCc1cc(=O)[nH]o1", "cytotoxicity call": "inactive"}, {"smiles": "CC[n+]1c(-c2ccccc2)c2cc(N)ccc2c2ccc(N)cc21.[Br-]", "cytotoxicity call": "inactive"}, {"smiles": "Cc1cc(C2=NO[C@](c3cc(Cl)cc(Cl)c3)(C(F)(F)F)C2)ccc1C(=O)NCC(=O)NCC(F)(F)F", "cytotoxicity call": "active"}, {"smiles": "COC(=O)[C@@]1(Cc2ccccc2N=[N+]=[N-])N=C(c2ccc(OCCCO)cc2)O[C@H]1c1ccccc1N=[N+]=[N-]", "cytotoxicity call": "active"}, {"smiles": "NCCc1ccncc1", "cytotoxicity call": "inactive"}, {"smiles": "CN1CCOCC12CCN(c1ncccn1)CC2", "cytotoxicity call": "inactive"}, {"smiles": "COc1cccc2c1C(=O)c1c(O)c3c(c(O)c1C2=O)C[C@@](O)(C(=O)CO)C[C@@H]3O[C@H]1C[C@H](N2CCO[C@H](OC)C2)[C@H](O)[C@H](C)O1", "cytotoxicity call": "active"}, {"smiles": "Cc1cc2c(C(C)C)c(O)c(O)c(C=O)c2c(O)c1-c1c(C)cc2c(C(C)C)c(O)c(O)c(C=O)c2c1O", "note": "[listing 2 of 2 here]", "cytotoxicity call": "active"}, {"smiles": "C[C@@H]1CN([C@@H](C)CO)C(=O)CCCn2cc(nn2)CO[C@@H]1CN(C)C(=O)Oc1ccc2ccccc2c1", "cytotoxicity call": "inactive"}, {"smiles": "C[C@@H]1CN([C@@H](C)CO)C(=O)c2c(c3ccccc3n2C)-c2ccccc2CO[C@@H]1CN(C)C(=O)Oc1ccccc1", "cytotoxicity call": "inactive"}, {"smiles": "N#Cc1c(Cl)c(Cl)c(Cl)c(C#N)c1Cl", "cytotoxicity call": "active"}, {"smiles": "CC1=NCCc2c1[nH]c1cc(O)ccc21.Cl.O.O", "cytotoxicity call": "inactive"}, {"smiles": "Cc1cc2c(C(C)C)c(O)c(O)c(C=O)c2c(O)c1-c1c(C)cc2c(C(C)C)c(O)c(O)c(C=O)c2c1O", "note": "[listing 1 of 2 here]", "cytotoxicity call": "inactive"}, {"smiles": "Cc1ncc(CNC(=O)N(CCCl)[NH2+][O-])c(N)n1", "cytotoxicity call": "inactive"}, {"smiles": "CNCc1cccnc1", "cytotoxicity call": "inactive"}, {"smiles": "CI.O=C(COc1ccc(Cl)cc1Cl)OC[C@H]1CCCN2CCCC[C@@H]12", "cytotoxicity call": "inactive"}, {"smiles": "O=C([O-])Cc1ccccc1.[Na+]", "cytotoxicity call": "inactive"}, {"smiles": "N[C@@H](c1ccccc1)[C@H](O)c1ccccc1", "cytotoxicity call": "inactive"}, {"smiles": "CC1OC(OC2CCC3(C=O)C4CCC5(C)C(C6=CC(=O)OC6)CCC5(O)C4CCC3(O)C2)C(O)C(O)C1O", "note": "(stereo unspecified)", "cytotoxicity call": "active"}, {"smiles": "C[C@H]1C[C@H]2CNCC[C@@H]2O1", "cytotoxicity call": "inactive"}, {"smiles": "S=C=Nc1cccc(C2(N3CCCCC3)CCCCC2)c1", "cytotoxicity call": "inactive"}, {"smiles": "Cc1cc(N2CCN(C)CC2)ncn1", "cytotoxicity call": "inactive"}]}]}
